Source: PubChem BioAssay
Activity calls are given as the source filed them. Unless noted, how the calls were made is not given here.

How the values were obtained:
[1] = test system: Wnt5a (protein binding on small-molecule microarray); assay: Wnt5a binders on small-molecule microarray, primary screen, biophysical, 635/667 nm fluorescence (AID 1142); conditions: 635 nm fluorescence, higher = more signal;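 further: fluorescence read at 667 nm with signal to noise per printed feature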
[2] = cell viability in Huh7 cells, primary screen, cytotoxicity control for HCV replication inhibitor project, CellTiter-Glo luminescence, basal, 48 h (AID 1143); conditions: Huh7 HCV replicon, higher = more signal, called active from +8 up or from −8 down;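 further: Huh7 hepatoma cells carrying a hepatitis C replication reporter with no stimulus; test concentration not given here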
[3] = P. aeruginosa biofilm formation inhibitors, primary screen, PAO1 strain, BacTiter-Glo luminescence, LB-PBS (AID 1144); conditions: 12 h, higher = more signal
[4] = CREB reporter modulators without forskolin, primary screen, cell-based, PC12, CRE-LacZ reporter, unstimulated (AID 1145); conditions: no forskolin, luminescence, 4.5 h, higher = more signal, called active from +8 up or from −8 down
[5] = CREB reporter modulators under forskolin, primary screen, cell-based, PC12, CRE-LacZ reporter, forskolin-stimulated (AID 1146); conditions: luminescence, 4.5 h, higher = more signal, called active from +8 up or from −8 down;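 further: PC12 cells with 6xCRE LacZ reporter stimulated by forskolin 10 µM; beta-galactosidase reporter signal reflecting CREB driven transcription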
[6] = biological target: Streptavidin (Streptomyces avidinii) (UniProt P22629); assay: streptavidin binders on small-molecule microarray, primary screen, artefact control for SMM compound annotation, biophysical, 635/667 nm fluorescence (AID 1147); conditions: streptavidin binding, higher = more signal;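 further: signal reflects streptavidin binding to arrayed compounds as a control protein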
[7] = small-molecule binders of probe aInhba, primary screen, biochemical, small-molecule microarray, 635/667 nm fluorescence (AID 1148); conditions: higher = more signal;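 further: score merges 667nm spot fluorescence with signal-to-noise for antibody binding to printed compounds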
Torsin-1A (Homo sapiens) [8] = biological target: Torsin-1A (Homo sapiens) (UniProt O14656); assay: torsin A binders from cell lysate, primary screen, small-molecule microarray, wild-type, 635/667 nm (AID 1149); conditions: COS7 hTOR1A-WT lysate, 635 nm fluorescence, higher = more signal
Torsin-1A (Homo sapiens) [9] = biological target: Torsin-1A (Homo sapiens) (UniProt O14656); assay: small-molecule binders of mutant TOR1A in lysate, primary screen, cell lysate, small-molecule microarray, COS7 lysate, 635/667 nm fluorescence (AID 1150); conditions: COS7 hTOR1A mutant lysate, 635 nm fluorescence, higher = more signal;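 further: score pools 667 nm emission and signal to noise measuring lysate protein binding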
[10] = test system: Sonic hedgehog protein (Shh); assay: small-molecule binders of Shh protein, primary screen, biochemical, small-molecule microarray, 635/667 nm fluorescence (AID 1151); conditions: small-molecule microarray binding, 635 nm fluorescence; higher = more signal;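 further: Shh protein binding to compounds spotted on small-molecule microarray slides; score combines spot fluorescence intensity with signal-to-noise across triplicate slides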

Chain of Streptavidin (Streptomyces avidinii) (P22629 whole entry, looked up): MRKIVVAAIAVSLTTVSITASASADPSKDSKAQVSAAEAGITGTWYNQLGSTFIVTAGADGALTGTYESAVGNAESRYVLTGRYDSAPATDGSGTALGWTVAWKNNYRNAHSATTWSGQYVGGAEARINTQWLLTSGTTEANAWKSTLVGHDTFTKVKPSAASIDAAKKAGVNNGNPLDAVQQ
Chain of Torsin-1A (Homo sapiens) (O14656 whole entry, looked up): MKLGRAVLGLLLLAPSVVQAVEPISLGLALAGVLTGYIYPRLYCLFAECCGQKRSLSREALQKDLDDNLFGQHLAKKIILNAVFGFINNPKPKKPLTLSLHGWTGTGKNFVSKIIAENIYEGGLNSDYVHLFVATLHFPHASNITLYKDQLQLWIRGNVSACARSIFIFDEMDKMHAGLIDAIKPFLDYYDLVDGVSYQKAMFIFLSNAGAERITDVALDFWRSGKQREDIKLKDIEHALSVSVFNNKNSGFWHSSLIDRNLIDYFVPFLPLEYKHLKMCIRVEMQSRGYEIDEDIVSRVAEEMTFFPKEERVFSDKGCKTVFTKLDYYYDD

Row | SMILES | composite z-score [1] | z-score [2] | z-score [3] | z-score [4] | z-score [5] | composite z-score [6] | composite z-score [7] | composite z-score (Torsin-1A (Homo sapiens) [8]) | composite z-score (Torsin-1A (Homo sapiens) [9]) | composite z-score [10]
1 | CCOC(=O)NN=C1C[C@@H](O)[C@@H](O)[C@@H]2[C@@H]3C(=O)N(C(C)(C)C)C(=O)[C@@H]3CC[C@@H]12 | -0.263 | 0.312 (inactive) | 0.125 (inactive) | -0.0246 (inactive) | 0.244 (inactive) | -0.784 | -0.0849 | 0.527 | 0.541 | -0.36
2 | C[C@H]1CC[C@@H](C(=O)O)N[C@@H]1c1ccc(C#CCN(C)C)cc1 | 0.163 | 0.141 (inactive) | -0.0379 (inactive) | 1.83 (inactive) | -1.12 (inactive) | 0.85 | -0.273 | 0.363 | 0.323 | 0.427
3 | CO[C@@H]1COC(=O)CC=C[C@@H](C)[C@@H]2C=C[C@H](O)[C@@H](COC(=O)[C@H](C)NC(=O)CC=C[C@H]1C)O2 | 0.0389 | -2.59 (inactive) | -0.972 (inactive) | -0.324 (inactive) | 0.194 (inactive) | -0.408 | -0.265 | 1.44 | 1.81 | 2.13
4 | Cn1c(=O)n2n(c1=O)[C@H]1[C@H](O)[C@@H]3O[C@@H]3C(=NOC[C@@H](O)COCc3ccco3)[C@H]1CC2 | 0.0562 | -0.0843 (inactive) | 0.0712 (inactive) | 0.248 (inactive) | 0.496 (inactive) | 0.548 | 0.0345 | 0.547 | 0.266 | 0.582
5 | O[C@@H](Cc1ccccc1)[C@H]1C2C=CCCC(c3ccccc3)=C2CN1Cc1cccc(Cl)c1 (stereo not given in full) | 0.0825 | -1.31 (inactive) | -0.577 (inactive) | 2.58 (inactive) | 1.44 (inactive) | 0.26 | 0.0355 | 0.762 | 0.144 | 0.733
6 | C=C(CCCC)C(=O)CC[C@@H](OC(C)=O)c1cccc(OCCO)c1 | 0.0837 | -7.53 (inactive) | -0.0381 (inactive) | 9.03 (active) | 2.58 (inactive) | -0.543 | -0.21 | 1.29 | 0.594 | 1.56
7 | O=C1[C@H]2[C@H]3[C@H](O)[C@H](O)CC(=NOC[C@@H](O)COCc4ccco4)[C@H]3CC[C@H]2C(=O)N1c1cccc(Oc2ccccc2)c1 | -0.31 | -0.6 (inactive) | -0.0166 (inactive) | -0.21 (inactive) | 0.452 (inactive) | -0.393 | -0.285 | 0.626 | 0.948 | -0.621
8 | COC(=O)[C@@]1(Cc2ccc(F)cc2)[C@H]2c3cc(C(=O)N(C)C)n(Cc4ccc(OC)c(OC)c4)c3C[C@H]2CN1C(=O)c1ccccc1 | 0.702 | -3.26 (inactive) | -0.642 (inactive) | 0.194 (inactive) | 0.426 (inactive) | 0.319 | 0.351 | 0.0209 | 0.1 | -0.715
9 | CCCNC(=O)OC[C@H]1O[C@H](CCON=C2[C@H]3CCn4c(=O)n(-c5ccccc5)c(=O)n4[C@H]3[C@H](O)[C@@H]3O[C@H]23)C=C[C@@H]1Oc1ccc(OC)cc1 | 0.14 | -0.0238 (inactive) | 1.01 (inactive) | 0.899 (inactive) | 0.301 (inactive) | -0.28 | 0.0294 | 0.0932 | 0.565 | 0.572
10 | COC(=O)C1=C(C)N(Cc2ccccc2)[C@]23O[C@](C(=O)OC)(C(=O)N2[C@@H]1c1ccccc1)[C@H]1CCOC(=O)[C@H]13 | 0.313 | -0.147 (inactive) | -1.02 (inactive) | 0.286 (inactive) | -0.213 (inactive) | 0.0391 | -0.0118 | 0.252 | 0.22 | 1.05
11 | CN(C)CCCNC(=O)[C@@H]1c2ccccc2C(=O)N(Cc2ccccc2)[C@H]1c1ccc(CO)cc1 | -0.142 | 0.143 (inactive) | 0.596 (inactive) | -0.295 (inactive) | -0.877 (inactive) | -0.844 | -0.128 | -0.146 | -0.725 | -0.336
12 | CN1C(=O)[C@@]2(CCC(=O)OC(C)(C)C)N=C(c3ccc(OCCCO)cc3)O[C@H]2c2ccccc21 | 0.0942 | -4.68 (inactive) | -1.73 (inactive) | 0.652 (inactive) | -1.92 (inactive) | -0.235 | 0.0649 | -0.132 | 0.43 | 1.5
13 | O=C1O[C@@H](c2ccccc2)[C@@H](c2ccccc2)N2[C@@H](c3ccc(O)cc3)[C@]3(C(=O)Nc4ccccc43)[C@@H](C(=O)O)[C@H]12 | -0.0286 | -4.36 (inactive) | 0.0547 (inactive) | 0.568 (inactive) | 0.532 (inactive) | 0.0078 | 0.0442 | 0.509 | 0.548 | -0.192
14 | CCOC(=O)[C@H](Cc1ccccc1)NC(=O)CCC1CC(OC(=O)NCc2ccc3c(c2)OCO3)CC2(CCCC(COC(=O)NCC3CCCCC3)O2)O1 (stereo not given in full) | 0.0472 | -0.734 (inactive) | -0.0126 (inactive) | -0.613 (inactive) | -0.177 (inactive) | 0.592 | -0.0289 | -0.407 | 0.538 | 1.36
15 | O=C1[C@H]2[C@H]3[C@H](O)[C@H](O)CC(=NOCc4ccccc4)[C@H]3CC[C@H]2C(=O)N1c1ccc(F)cc1F | -0.0542 | -0.627 (inactive) | -0.665 (inactive) | -0.926 (inactive) | -0.14 (inactive) | -0.899 | -0.536 | -0.0184 | -0.013 | -0.311
16 | CCOC(=O)[C@H](CC(C)C)NC(=O)CCC1CC(OC(=O)NCCc2ccc(F)cc2)CC2(CCCC(COC(=O)NCc3ccccc3)O2)O1 (stereo not given in full) | 0.371 | -4.31 (inactive) | -0.568 (inactive) | 0.199 (inactive) | 0.659 (inactive) | 0.255 | -0.226 | 1.47 | 0.154 | 1.86
17 | Cc1ccc(C2CC=C(C(=O)O)CN2S(=O)(=O)c2ccc(C)cc2)cc1 (stereo not given) | 0.212 | 0.0273 (inactive) | -0.119 (inactive) | -0.378 (inactive) | 0.707 (inactive) | 0.169 | -0.024 | 0.427 | 0.426 | -0.065
18 | CCOC(=O)[C@H](Cc1ccccc1)NC(=O)CCC1CC(OC(=O)NCCc2ccc(F)cc2)CC2(CCCC(COC(=O)NCC(c3ccccc3)c3ccccc3)O2)O1 (stereo not given in full) | 0.0879 | -0.792 (inactive) | 0.338 (inactive) | 0.286 (inactive) | 1.23 (inactive) | 0.388 | -0.248 | -0.0715 | 0.656 | 0.719
19 | CCc1cc2c(nc1CC)CCN(CCC(C)=NOC[C@@H](O)[C@H]1O[C@@H]3OC(C)(C)O[C@@H]3[C@H]1O)C2 | 0.146 | 0.731 (inactive) | -0.319 (inactive) | 0.006 (inactive) | 0.347 (inactive) | 0.18 | -0.0216 | 0.3 | 0.101 | 0.528
20 | CC(C)c1ccc(NN2C(C(O)c3ccc4c(c3)OCO4)C=CC3C(=O)N(c4ccccc4)C(=O)C32)cc1 (stereo not given) | 0.268 | -0.0997 (inactive) | -0.505 (inactive) | 0.629 (inactive) | -0.0824 (inactive) | 2.14 | 0.125 | -0.0945 | 1.04 | 0.397
21 | CC(C)CON=C1C[C@@H](O)[C@@H](O)[C@@H]2[C@@H]3C(=O)N(C[C@@H]4CCCO4)C(=O)[C@@H]3CC[C@H]12 | -0.0313 | -1.36 (inactive) | 1.34 (inactive) | -1.02 (inactive) | -0.296 (inactive) | -0.23 | -0.128 | 0.0672 | 1.49 | 0.819
22 | CC(=O)OC[C@H]1O[C@H](C#CCCCc2ccccc2)C=C[C@@H]1OC(C)=O | 0.18 | -2.33 (inactive) | 0.952 (inactive) | 0.106 (inactive) | 1.28 (inactive) | -0.111 | 0.322 | -0.0078 | 0.0804 | 1.19
23 | C[N+](C)(C)CCCCCCNC(=O)[C@@H]1C[C@@H]2C(=O)N3CCC[C@H]3C(=O)N2[C@@H]1c1cccc(OCCO)c1 | -0.0544 | -0.345 (inactive) | -1.34 (inactive) | -1.34 (inactive) | 0.27 (inactive) | -1.05 | -0.0754 | -0.383 | 0.624 | 2.25
24 | CCc1cccc(NC(=O)O[C@H]2[C@H](OC(=O)Nc3ccc4c(c3)OCO4)[C@@H](OC(=O)Nc3ccc4c(c3)OCO4)[C@@H](OC)O[C@@H]2CO)c1 | 0.546 | -3.35 (inactive) | -1.21 (inactive) | 0.101 (inactive) | -0.684 (inactive) | 1.28 | 0.0073 | 1.14 | 0.731 | 1.76
25 | COC(=O)[C@]1(CO)N=C(c2ccc(OCCCO)cc2)O[C@@H]1c1ccccc1N=[N+]=[N-] | 0.421 | 0.159 (inactive) | 0.393 (inactive) | -0.609 (inactive) | -0.736 (inactive) | -0.435 | 0.0646 | 1.85 | 1.9 | 2.05
26 | CCCNC(=O)OC[C@H]1O[C@H](CCON=C[C@@H](OC)[C@H](C)C=CCC(=O)OC)C=C[C@@H]1Oc1ccc(OC)cc1 | -0.0615 | -0.444 (inactive) | 1.18 (inactive) | 3.46 (inactive) | 0.963 (inactive) | -0.351 | -0.206 | 0.525 | 0.422 | 1.05
27 | CCOC(=O)[C@H](CC(C)C)NC(=O)CCC1CC(OC(=O)NCc2cccc3ccccc23)CC2(CCCC(COC(=O)NCCc3ccccc3OC)O2)O1 (stereo not given in full) | -0.0588 | -1.86 (inactive) | 0.6 (inactive) | -0.44 (inactive) | 0.0744 (inactive) | 0.556 | -0.217 | 0.203 | 0.408 | 1.07
28 | CCOC(=O)C1=CCC(c2cc3ccccc3[nH]2)NC1 (stereo not given) | 0.109 | -2.83 (inactive) | 0.756 (inactive) | 0.369 (inactive) | 0.464 (inactive) | 0.338 | 0.029 | 0.661 | 0.449 | -0.402
29 | C/C=C\[C@@H](NCc1ccccc1Br)[C@@H](O)Cc1ccccc1 | -0.771 | -5.43 (inactive) | 0.541 (inactive) | 0.857 (inactive) | 0.567 (inactive) | -0.838 | -0.153 | 0.0908 | -0.27 | -1.3
